The target of assay [1] is Luciferin 4-monooxygenase (Photinus pyralis) (UniProt P08659). Nature of the assay: qHTS assay to identify small molecule inhibitors of firefly luciferase (AID 1224835). Also: nearly all actives have a fitted effect of over 25% in size. Also: potency is read from the fitted curve at half-maximal effect. A digest of the protocol: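 Quantitative HTS format; KM concentrations of both substrates. Purified P. pyralis FLuc activity quantified from luminescence images.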
(Quantitative high-throughput screening tests each substance at several concentrations.)

Assay [2] can be described thus: qHTS assay to identify small molecule antagonists of the constitutive androstane receptor (CAR) signaling pathway - cell viability counter screen (AID 1224837). Also: nearly all actives have a fitted effect of over 45% in size. Also: potency is read from the fitted curve at half-maximal effect. The essentials: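 HepG2-CYP2B6-hCAR cells, 2500/well, 4 hr pre-incubation; compound titration, 15 conc.; CITCO 50 nM final; 23 hr, 37 C/5% CO2; CellTiter-Fluor, fluorescence intensity.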
Assay [3] concerns the target Nuclear receptor subfamily 1 group I member 3 (Homo sapiens) (UniProt Q14994). Nature of the assay: qHTS assay to identify small molecule antagonists of the constitutive androstane receptor (CAR) signaling pathway (AID 1224838).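 Also: HepG2 cells stably expressing hCAR with CYP2B6 luciferase reporter stimulated by CITCO; nearly all actives have a fitted effect of over 40% in size.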 The essentials:
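HepG2-CYP2B6-hCAR cells; 4 h pre-incubation; cpd (15 conc) + CITCO 50 nM final; 24 h, 37 C/5% CO2; ONE-Glo, luminescence.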

For assay [4] the target is unchanged. Nature of the assay: qHTS assay to identify small molecule agonists of the constitutive androstane receptor (CAR) signaling pathway (AID 1224839).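 Also: HepG2 cells stably carrying human CAR and a CYP2B6 luciferase reporter; nearly all actives have a fitted effect of over 15% in size.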 The essentials: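 Readout: firefly luciferase luminescence via ONE-Glo. System: HepG2 double-stable for hCAR and CYP2B6-2.2kb. Conditions: 15-point compound titration, PK11195 at 0.75 uM final, 24 h incubation.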

Assay [5] can be described thus: qHTS assay to identify small molecule antagonists of the estrogen related receptor signaling pathway with the pleiotropic PPARgamma coactivator (PGC) from Tox21 10K library - cell viability counter screen (AID 1224840; active = well fitted cell-killing curve with a large enough effect in the repeat runs, not every such curve was filed as active; also: nearly all actives have a fitted effect of over 40% in size; also: potency is read from the fitted curve at half-maximal effect). The essentials:
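PGC/ERR cells, 2,000/well; 6 h pre-incubation 37 C/5% CO2; cpd in DMSO via pin tool; 17.5 h 37 C; CellTiter-Fluor, 30 min; fluorescence.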

Assay [6] is described as follows: qHTS assay to identify small molecule agonists of the estrogen related receptor signaling pathway with the pleiotropic PPARgamma coactivator (PGC) from Tox21 10K library (AID 1224842). Also: nearly all actives have a fitted effect of over 15% in size. A digest of the protocol:
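PGC/ERR reporter cells (NTP line) were seeded 2,000 per well, rested 6 h at 37 C/5% CO2, then pin-dosed with compounds in DMSO for 18 h at 37 C; luciferase read by One-Glo luminescence after 30 min at room temperature.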

Assay [7] has as its target Thyrotropin receptor (Homo sapiens) (UniProt P16473). Nature of the assay: qHTS assay to identify small molecule agonists of the thyroid stimulating hormone receptor (TSHR) signaling pathway (AID 1224843; calls by dose curve; also: nearly all actives have a fitted effect of over 45% in size). The essentials: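 Cell line HEK293 with TSHR; density 800/well. Exposure 30 min RT. Readout HTRF cAMP (cAMP-d2/anti-cAMP-cryptate), 1 h RT before reading.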
Assay [8] in a line: qHTS assay to identify small molecule agonists of H2AX (AID 1224845; active = well fitted activation curve with a large enough effect in the signal ratio in the repeat runs, not every such curve was filed as active; the % refers to the signal ratio). A digest of the protocol:
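Wild-type CHO-K1 cells plated overnight, then exposed 3 hr at 37C to compounds at 15 concentrations (0.76% DMSO). Lysed, then HTRF anti-pH2AX(S139)-cryptate/anti-H2AX-d2 detection after 24 hr at room temperature; emissions 665 and 620 nm.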

Assay [9] can be described thus: qHTS assay to identify small molecule antagonists of the estrogen related receptor (ERR) signaling pathway from Tox21 library (AID 1224848). Also: nearly all actives have a fitted effect of over 50% in size. Also: potency is read from the fitted curve at half-maximal effect. A digest of the protocol: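 Screening used an ERR reporter line supplied by NTP, exposed for 18 h at 37 C to library compounds delivered in DMSO. Signal was luciferase luminescence developed with ONE-Glo at room temperature for 30 min.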

The nature of assay [10]: qHTS assay to identify small molecule agonists of the estrogen related receptor (ERR) signaling pathway from Tox21 library (AID 1224849; calls by dose curve; also: nearly all actives have a fitted effect of over 15% in size). Particulars: ERR reporter cell line, ONE-Glo luciferase, 18 h. The essentials: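 ERR cells, 6 h pre-incubation 37 C/5% CO2; cpd in DMSO pinned; 18 h 37 C; ONE-Glo added, 30 min RT; luminescence read. Agonist mode, qHTS.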
Assay [11] in a line: qHTS RealTime-Glo MT Cell Viability Assay in HepG2 cells - 40 hour (AID 1224870). Also: nearly all actives have a fitted effect of over 50% in size. Also: potency is read from the fitted curve at half-maximal effect. The essentials:
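HepG2 cells mixed with RealTime-Glo MT reagents (NanoLuc plus cell-permeant prosubstrate) were seeded at 600 cells/well, incubated 5 h at 37 C/5% CO2, then pinned with compounds in DMSO; nonlytic luminescence tracked viability during 40 h treatment.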

Assay [12] in a line: qHTS assay to identify small molecule agonists of the hypoxia (HIF-1) signaling pathway - cell viability counter screen (AID 1224844; calls by dose curve; also: nearly all actives have a fitted effect of over 50% in size). The essentials:
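ME-180 HRE-bla cells, 2,000/well, 0.5% dialyzed FBS; 5 hr settle, 17 hr compound at 37C/5% CO2; CCF4-AM reporter read first, then CellTiter-Glo luminescence after 30 min RT.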

The nature of assay [13]: qHTS assay to identify small molecule agonists of the hypoxia (HIF-1) signaling pathway (AID 1224846; active = well fitted activation curve with a large enough effect in the signal ratio in the repeat runs, not every such curve was filed as active; the % refers to the signal ratio). A digest of the protocol: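 Cell line: CellSensor HRE-bla ME-180; 2,000 cells/well; 0.5% dialyzed FBS; 5 h preincubation; DMSO compound pin transfer; 17 h, 37C, 5% CO2; CCF4-AM added; bla FRET signal scored for activation.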
A short description of assay [14]: qHTS RealTime-Glo MT Cell Viability Assay in HepG2 cells - 24 hour (AID 1224867). Also: nearly all actives have a fitted effect of over 50% in size. A digest of the protocol: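 Cells + NanoLuc/prosubstrate dispensed (600 cells/well) → 5 h at 37 C/5% CO2 → compounds in DMSO transferred → 40 h incubation at 37 C, luminescence read at 0, 8, 16, 24, 32, 40 h.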
Assay [15] can be described thus: qHTS RealTime-Glo MT Cell Viability Assay in HEK293 cells - 32 hour (AID 1224868). A digest of the protocol:
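Tox21 10K qHTS, HEK293, 600 cells/well, RealTime-Glo reagent co-dispensed with cells; 5 h preincubation, compound by pintool, 37 C, luminescence at 0–40 h.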

Assay [16] in a line: A CellTox Green Cytotoxicity Assay to monitor cytotoxicity in HEK293 cells - 0 hour (AID 1224869). Also: nearly all actives have a fitted effect of over 50% in size. A digest of the protocol: (§1)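 Nonlytic real-time cytotoxicity: HEK293 + CellTox Green reagent plated, 5 h preincubation, pintool compound addition (23 nL in DMSO), 37 C for 40 h, fluorescence measured at successive time points.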
The nature of assay [17]: qHTS assay to identify small molecule agonists of H2AX - cell viability counter screen (AID 1224847; calls by dose curve; also: top concentration of the series differs between compounds; nearly all actives have a fitted effect of over 30% in size). The essentials: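 For this counter screen, overnight-attached CHO-K1 cells received test compounds (15 concentrations, 0.76% DMSO final); 3 hr later at 37C, CellTiter-Glo reagent was added and luminescence recorded after 30 min at room temperature.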
Assay [18] can be described thus: A CellTox Green Cytotoxicity Assay to monitor cytotoxicity in HEK293 cells - 40 hour (AID 1224871). Also: nearly all actives have a fitted effect of over 45% in size. The essentials: as §1
Assay [19] in a line: qHTS assay to identify small molecule antagonists of the estrogen related receptor signaling pathway with the pleiotropic PPARgamma coactivator (PGC) from Tox21 10K library (AID 1224841; call rule not given here). The essentials: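 PGC/ERR cell line, 2,000 cells/well; 6 h pre-incubation 37 C/5% CO2; compounds (DMSO) pinned in; 18 h, 37 C; One-Glo, 30 min RT; luminescence.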

A number with no mark means an inactive call. Records with an inconclusive call do not appear. Calls of active or inactive are those of the source. Unless noted, calls follow the shape of the dose curve; as a rule, active = well fitted curve in the direction sought with a large enough effect in the repeat runs; inconclusive = weak or mixed curves; inactive = no such curve, though single readings can be large; an effect the other way counts as inactive or inconclusive.
% is scaled to controls: 0 for no effect and ±100 for the full control effect.

Nuclear receptor subfamily 1 group I member 3 (Homo sapiens), sequence (Q14994 whole entry, looked up): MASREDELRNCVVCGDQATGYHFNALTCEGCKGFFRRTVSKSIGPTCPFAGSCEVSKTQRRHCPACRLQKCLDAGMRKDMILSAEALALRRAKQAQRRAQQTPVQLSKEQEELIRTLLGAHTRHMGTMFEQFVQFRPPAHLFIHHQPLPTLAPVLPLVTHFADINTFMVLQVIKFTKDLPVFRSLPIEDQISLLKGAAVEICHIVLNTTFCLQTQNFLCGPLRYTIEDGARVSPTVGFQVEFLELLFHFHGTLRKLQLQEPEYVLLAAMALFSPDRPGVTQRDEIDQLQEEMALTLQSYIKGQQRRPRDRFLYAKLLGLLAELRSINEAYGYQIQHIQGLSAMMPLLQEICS
Thyrotropin receptor (Homo sapiens), sequence (P16473 whole entry, looked up): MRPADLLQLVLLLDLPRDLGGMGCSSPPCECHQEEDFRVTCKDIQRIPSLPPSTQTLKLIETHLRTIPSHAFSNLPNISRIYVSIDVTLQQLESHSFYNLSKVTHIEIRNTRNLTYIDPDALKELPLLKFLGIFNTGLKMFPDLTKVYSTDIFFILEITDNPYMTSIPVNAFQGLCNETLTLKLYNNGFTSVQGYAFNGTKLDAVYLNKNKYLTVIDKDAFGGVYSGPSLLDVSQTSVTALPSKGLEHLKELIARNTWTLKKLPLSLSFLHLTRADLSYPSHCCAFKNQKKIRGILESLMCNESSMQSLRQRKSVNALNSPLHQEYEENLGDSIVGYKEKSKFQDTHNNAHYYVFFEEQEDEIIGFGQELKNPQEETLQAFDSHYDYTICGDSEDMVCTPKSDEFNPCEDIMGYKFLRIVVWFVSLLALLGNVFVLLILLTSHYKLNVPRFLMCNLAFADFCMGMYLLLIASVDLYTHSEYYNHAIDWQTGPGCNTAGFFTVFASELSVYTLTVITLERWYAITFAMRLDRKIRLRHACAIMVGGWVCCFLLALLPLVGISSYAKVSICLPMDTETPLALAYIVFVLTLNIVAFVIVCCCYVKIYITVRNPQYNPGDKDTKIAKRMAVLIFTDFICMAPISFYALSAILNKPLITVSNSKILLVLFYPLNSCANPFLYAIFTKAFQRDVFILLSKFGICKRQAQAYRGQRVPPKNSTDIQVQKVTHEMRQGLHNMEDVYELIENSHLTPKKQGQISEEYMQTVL
Luciferin 4-monooxygenase (Photinus pyralis), sequence (P08659 whole entry, looked up): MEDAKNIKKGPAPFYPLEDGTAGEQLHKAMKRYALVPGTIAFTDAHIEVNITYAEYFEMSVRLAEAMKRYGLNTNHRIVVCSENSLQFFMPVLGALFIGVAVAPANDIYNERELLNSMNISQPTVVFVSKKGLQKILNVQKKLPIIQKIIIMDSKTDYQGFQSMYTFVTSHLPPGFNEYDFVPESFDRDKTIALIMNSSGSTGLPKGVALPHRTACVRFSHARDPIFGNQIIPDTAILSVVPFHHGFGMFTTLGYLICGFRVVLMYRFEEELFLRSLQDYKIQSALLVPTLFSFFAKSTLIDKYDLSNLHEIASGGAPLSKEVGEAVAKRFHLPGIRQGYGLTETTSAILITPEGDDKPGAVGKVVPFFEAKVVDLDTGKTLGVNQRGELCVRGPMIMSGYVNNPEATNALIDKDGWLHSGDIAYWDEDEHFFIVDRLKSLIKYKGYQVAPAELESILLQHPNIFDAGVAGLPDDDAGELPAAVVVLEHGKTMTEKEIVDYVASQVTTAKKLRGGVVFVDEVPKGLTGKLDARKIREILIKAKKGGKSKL

Take `CC[N+](CC)(CC)CCOc1ccc(/C=C/c2ccccc2)cc1`: the Potency entry in assay [1], in [2], in assay [3], in assay [4], in assay [5] and in assay [6] was “inactive” in each case. The Potency entry in assay [7] and in assay [8] was “inactive” each time. Moreover, the Potency in [9] is 7.5 µM (active); in assay [11], 23.9 µM (active). Besides, the activity change, positive = activation in [10] (at 42.5 µM (top of the series)) was -43%.
`CC1(C)CC(O)CC(C)(C)N1`: the Potency entry in [1], in [2], in [3], in assay [4], in assay [5] and in assay [7] was “inactive” in each case. Besides, the Potency result in [12], in [8], in assay [13], in assay [14], in assay [15] and in assay [16] was “inactive” in each case. In addition, the Potency entry in assay [11] is “inactive”.
Consider `O=C(O)[C@H](O)[C@@H](O)[C@H](O[C@@H]1O[C@H](CO)[C@H](O)[C@H](O)[C@H]1O)[C@H](O)CO`, for which the Potency entry in assay [1], in assay [2], in assay [5], in assay [7], in assay [12] and in [8] was “inactive” throughout. Besides, the Potency entry in assay [17], in [14], in assay [15], in assay [16], in [11] and in assay [18] was “inactive” each time.
Consider `Cc1c(C)c2c(c(C)c1O)CC[C@@](C)(CCC[C@H](C)CCC[C@H](C)CCCC(C)C)O2`, for which the Potency entry in assay [1], in assay [2], in assay [5], in assay [12], in [8] and in assay [13] was “inactive” each time. In addition, the Potency result in assay [17], in assay [14], in assay [15], in [11] and in [18] was “inactive” each time.
In the case of `CC(=O)Oc1cc2c(s1)CCN(C(C(=O)C1CC1)c1ccccc1F)C2` (stereo not drawn), the Potency entry in assay [1], in [2], in assay [5], in assay [19], in assay [6] and in assay [7] was “inactive” in each case. Also, the Potency result in [12], in assay [13], in assay [17], in assay [9], in [14] and in assay [15] was “inactive” each time. In addition, the Potency entry in [16], in [11] and in [18] was “inactive” in each case. The activity change, positive = activation in assay [10] (at 42.5 µM (top of the series)) is -6.5%.
As to `CC(C)OC(=O)C(O)(CC(=O)O)CC(=O)O`, the Potency result in assay [1], in [2], in assay [3], in assay [5], in [19] and in assay [6] was “inactive” in each case. Also, the Potency result in [7], in [12], in assay [8], in [13], in [14] and in assay [15] was “inactive” in each case. The Potency result in assay [16], in assay [11] and in [18] was “inactive” throughout. For the same molecule, the activity change, positive = activation in [10] (at 92.4 µM (top of the series)) is 4.45%.
As for `CNc1ccc([N+](=O)[O-])cc1`, the Potency is 40 µM (active) in assay [1], 48.7 µM (active) in assay [2] and 48.7 µM (active) in assay [5]. Besides, the Potency result in [3], in assay [4], in [19], in [6], in [7] and in assay [8] was “inactive” each time. In addition, the Potency entry in [13], in assay [9], in [14], in [15], in assay [16] and in [11] was “inactive” throughout. For the same molecule, in [10] (at 92.4 µM (top of the series)), the activity change, positive = activation was 0.163%.
Regarding `CCCCCCCCCCOC(=O)c1ccccc1C(=O)OCCCCCCCC`, the Potency entry in [1], in assay [2], in [3], in assay [4], in assay [5] and in [7] was “inactive” throughout. Besides, the Potency entry in [12], in [8], in [17], in assay [15], in [16] and in [11] was “inactive” throughout. Further, in [18], the Potency entry was “inactive”.

(Values after PubChem BioAssay (Tox21).)
